Source: PubChem
IL-1B inflam inh = blocks inflammasome-driven IL-1 beta release | 4.7% of 360,000 active | THP-1 LPS/ATP IL-1B secretion, AlphaLISA, 16 h; active compounds read low | activity change, % at 57.5 µM; in the data active = activity change below about -50%; inconclusive = mostly about -30% to -49%
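THP-1 cells pretreated 1 hr with compounds (up to 57.5 uM final), then stimulated with LPS (250 ng/mL final) plus ATP (1.25 mM final); secreted IL-1B measured by AlphaLISA after 16 hr, decreased signal indicating inhibition.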
Vif-APOBEC3G blk = blocks the Vif interaction with human APOBEC3G. Q9HC16. HeLa A3G-eYFP + Vif (tagged APOBEC3G with the HIV-1 protein that degrades it), YFP fluorescence, overnight. Potency, µM (doses to about 46.1 µM), most hits filed as inhibitors. 0.076% of 410,000 active. AID 602310; note: nearly all actives have a fitted effect of over 60% in size
Target sequence (Q9HC16 whole entry, looked up): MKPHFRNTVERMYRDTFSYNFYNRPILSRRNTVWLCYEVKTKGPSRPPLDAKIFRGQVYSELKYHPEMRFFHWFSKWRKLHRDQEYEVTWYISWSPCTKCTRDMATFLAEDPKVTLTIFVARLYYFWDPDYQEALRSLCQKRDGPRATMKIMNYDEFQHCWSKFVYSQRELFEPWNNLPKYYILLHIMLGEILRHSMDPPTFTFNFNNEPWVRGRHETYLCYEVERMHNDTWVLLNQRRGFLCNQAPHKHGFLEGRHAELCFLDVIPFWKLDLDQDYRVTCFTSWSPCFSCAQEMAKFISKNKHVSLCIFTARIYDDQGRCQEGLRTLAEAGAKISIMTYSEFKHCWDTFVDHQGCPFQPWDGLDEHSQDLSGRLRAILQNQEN
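HeLa cells stably expressing Vif and C-terminally eYFP-tagged A3G, seeded overnight at 37 deg C, then exposed to compound by pintool overnight at 37 deg C. Rise in yellow fluorescence (Ex 488/Em 500-530, Acumen) marks blocked Vif-driven A3G degradation.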
Giardia killer = Giardia lamblia killing. Giardia lamblia trophozoite viability. activity change, % at 7.66 µM, hits read low. 0.15% of 340,000 active. AID 540267; in the data active = activity change below about -80%; inconclusive = between about -30% and that limit;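 note: parasites exposed to compound for two days anaerobically before the ATP read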
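Luminescent ATP signal served as the viability read-out, measured 15-30 min after adding ATP detection reagent to trophozoites that had been incubated with compounds for 48 hrs at 37 deg C anaerobically at 100 cells/well.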
SW480 rerep = DNA re-replication induction in SW480 cells; AID 624297; 1.8% of 340,000 active; Potency, µM (titrated, usually from 46.1 µM), hits mostly activators; SW480 DNA re-replication, Hoechst DNA content imaging, 48 h; note: nearly all actives have a fitted effect of over 55% in size
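Treated cells incubate 48 hr (37 C, 5% CO2), are stained 40 min with Hoechst, and nuclear fluorescence is enumerated; a rise in nuclei with high DNA signal marks re-replication.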
MCF10A rerep = induces DNA re-replication in MCF 10a normal breast cells | AID 624296 | Potency, µM (top dose mostly 46.1 µM), most hits filed as activators | MCF 10A DNA re-replication, Hoechst nuclear intensity, 48 h | 2.9% of 350,000 active; note: nearly all actives have a fitted effect of over 50% in size
Vif-A3F inh = inhibitors of Vif-A3F interaction | HeLa A3F-eYFP + Vif (tagged APOBEC3F with the HIV-1 protein that degrades it), YFP fluorescence increase | Potency, µM (doses to about 46.1 µM) | 0.2% of 390,000 active | AID 602313; note: nearly all actives have a fitted effect of over 65% in size
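HeLa cells stably expressing Vif plus C-terminally eYFP-tagged A3F were seeded, incubated overnight at 37 deg C, dosed with compound, incubated overnight again at 37 deg C. Yellow fluorescence (Ex 488/Em 500-530) reported blocked Vif-mediated A3F-eYFP degradation.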
Each line names hits and unclear results; the compound was inactive in the other large screens. The list is not random: actives were taken first. Their share in the collection is about 6.9%. Unless noted, calls come from the whole dose curve; as a rule, active = well fitted curve in the direction sought with a large enough effect; inconclusive = small, poorly fitted or top-dose-only effect, or another doubt; inactive = no such curve, though single readings can be large; an effect the other way counts as inactive or inconclusive.

COc1cc(NC(=O)CN2C(=O)CN(C)C2=O)c(C)cc1[N+](=O)[O-]	none
O=C(Cc1cccs1)Nc1cccc(-c2nc3cc4ccccc4cc3[nH]2)c1	IL-1B inflam inh -97, MCF10A rerep inconclusive
CCc1ccc2oc(-c3ccc(OC)cc3)cc(=Nc3c(C)n(C)n(-c4ccccc4)c3=O)c2c1	IL-1B inflam inh -65, MCF10A rerep inconclusive
COC1=CC(=O)c2nc(Cl)ccc2C1=O	IL-1B inflam inh -111, Vif-APOBEC3G blk inconclusive (no result: Giardia killer, SW480 rerep, MCF10A rerep, Vif-A3F inh)
Nc1nc(-c2ccccc2)c(N=Nc2cccc3ccccc23)s1	SW480 rerep inconclusive, MCF10A rerep inconclusive
CC(=O)c1ccc(OCc2cc(C(=O)N3CC[C@@H]4CCCC[C@H]4C3)no2)cc1	IL-1B inflam inh -81, SW480 rerep inconclusive
COc1ccc(N2CCN(CC(=O)c3ccc(Cl)cc3)CC2)cc1	MCF10A rerep 18.4µM
COc1cc(NC(=O)Cn2ncc(Cl)c(Cl)c2=O)c(C)cc1[N+](=O)[O-]	IL-1B inflam inh -95, Vif-APOBEC3G blk inconclusive, SW480 rerep inconclusive, MCF10A rerep 3.7µM
O=C(COC(=O)CSc1ccc(F)cc1)NCc1ccco1	none
COc1ccc(/C=C/C(=O)c2ccc[nH]2)cc1OC	IL-1B inflam inh -63, SW480 rerep inconclusive, Vif-A3F inh inconclusive
Cc1ccc(OCC(=O)N/N=C\c2ccc(C)o2)c([N+](=O)[O-])c1	Vif-APOBEC3G blk inconclusive, Vif-A3F inh inconclusive
Cc1[nH]c2ccccc2c1C(=O)COC(=O)C1CC(O)CN1S(=O)(=O)c1ccc(Cl)cc1 (configuration not stated)	IL-1B inflam inh -76.3
NC(=O)N=Nc1c2[nH]c3ccccc3nc-2c2ccccc12	IL-1B inflam inh -89, MCF10A rerep inconclusive, Vif-A3F inh inconclusive
CCOc1ccc(CCN2C(=O)C(=O)N([C@@H](Cc3ccccc3)CN3CCC[C@H]3CN3C(=O)C(=O)NC[C@@H]3CC(C)C)C[C@@H]2Cc2ccc(O)cc2)cc1	IL-1B inflam inh -53 (no result: Vif-APOBEC3G blk, Giardia killer, SW480 rerep, MCF10A rerep, Vif-A3F inh)
CC(Nc1nc(-c2ccccc2F)nc2ccccc12)c1ccccc1 (configuration not stated)	IL-1B inflam inh -90, MCF10A rerep inconclusive
CC(=O)Nc1ccc(NC(=O)COC(=O)/C(=C/c2ccccc2)n2nnnc2C)cc1	IL-1B inflam inh -76, Vif-APOBEC3G blk inconclusive, MCF10A rerep inconclusive
COC(=O)c1ccc(OCC2c3cc(OC)c(OC)cc3CCN2C(=O)COc2ccc(Cl)cc2)cc1 (configuration not stated)	none (no result: IL-1B inflam inh, Giardia killer, SW480 rerep, MCF10A rerep)
CCOC(=O)c1cn(-c2c(Cl)cccc2Cl)c2cc(Cl)c([N+](=O)[O-])cc2c1=O	IL-1B inflam inh -54.4, Giardia killer inconclusive, SW480 rerep inconclusive, MCF10A rerep inconclusive
COc1cccc(OCC(O)CN(CCO)Cc2ccccc2)c1 (configuration not stated)	none
CC(O)C(NS(=O)(=O)c1ccc(Cl)cc1)C(=O)OCC(=O)c1c[nH]c2ccccc12 (configuration not stated)	IL-1B inflam inh -54.6
Cc1ccc(C(=O)NC(C(=O)Nc2cccc(S(N)(=O)=O)c2)C(C)C)cc1 (configuration not stated)	none
Cc1cccn2c(=O)c(/C=C(\C#N)C(=O)NCc3ccco3)c(N3CCCCCC3)nc12	none
COc1ccccc1Nc1ncc(C(=O)N2CCC(C(N)=O)CC2)c2ccccc12	none
CC(C)C[C@H]1CN([C@@H](Cc2ccccc2)CN2CCC[C@@H]2CN2C(=O)C(=O)NC[C@@H]2Cc2ccccc2)C(=O)C(=O)N1CCc1ccccc1	IL-1B inflam inh -67, Vif-APOBEC3G blk inconclusive (no result: Giardia killer, SW480 rerep, MCF10A rerep, Vif-A3F inh)
CC1(C)Oc2ccc3ccc(=O)oc3c2/C(=C/Nc2ccc(O)cc2)C1=O	IL-1B inflam inh -81, SW480 rerep inconclusive, MCF10A rerep inconclusive
S=c1[nH]nc(-c2cc(-c3ccccc3)n[nH]2)n1/N=C/c1ccc(Br)s1	IL-1B inflam inh -97, MCF10A rerep inconclusive
COCCCNC(=O)C(=O)Nc1ccc2c(c1)N(S(=O)(=O)c1cccs1)CCC2	Vif-APOBEC3G blk inconclusive, SW480 rerep 1µM, MCF10A rerep 1.3µM
CCOC(=O)c1cnn(-c2ccc(OC)cc2)c1C1CCN(C(=O)OC(C)(C)C)CC1	none (no result: IL-1B inflam inh, Giardia killer, SW480 rerep, MCF10A rerep)
CC(C)C(=O)NC(c1ccco1)c1c(O)ccc2ccccc12 (configuration not stated)	MCF10A rerep 21µM
O=C(NC1CC(=O)N(c2cccc(F)c2)C1)C(c1ccccc1)c1ccccc1 (configuration not stated)	none (no result: IL-1B inflam inh, Giardia killer, SW480 rerep, MCF10A rerep)
O=C(c1ccccc1F)N1CCN(Cc2ccc3c(c2)OCO3)CC1	IL-1B inflam inh -67
CCCCOc1ccccc1C1CC(=O)Nc2cc(C)c(C)cc21 (configuration not stated)	none (no result: IL-1B inflam inh, Giardia killer, SW480 rerep, MCF10A rerep)
S=C(NCCC1=CCCCC1)Nc1ccc(Cl)cc1	none
COc1ccc(C(=O)N(Cc2ccco2)Cc2cccs2)cc1	none (no result: IL-1B inflam inh, SW480 rerep, MCF10A rerep, Vif-A3F inh)
CC(C)[Si]1(C(C)C)OCC2OC(n3cnc4c(N)ncnc43)C(N)C2O[Si](C(C)C)(C(C)C)O1 (configuration not stated)	IL-1B inflam inh inconclusive, SW480 rerep inconclusive, MCF10A rerep 13µM
CN(C(=O)c1ccc(NC(=O)Cc2cccc([N+](=O)[O-])c2)cc1)C1CCCC1	IL-1B inflam inh inconclusive
CCCNC(=O)C(=O)Nc1ccc2c(c1)N(S(=O)(=O)c1cccs1)CCC2	Vif-APOBEC3G blk inconclusive, SW480 rerep 18µM, MCF10A rerep 15µM
O=[N+]([O-])c1cc(/C=N/Nc2nc3ccccc3[nH]2)c(O)cc1O	Vif-APOBEC3G blk inconclusive, SW480 rerep inconclusive, MCF10A rerep 3.3µM
O=C(NCCC1CCCCN1S(=O)(=O)c1cccs1)C(=O)Nc1cccc(F)c1 (configuration not stated)	MCF10A rerep inconclusive
Cc1ccc2[nH]c3ccccc3c(=O)c2c1	SW480 rerep inconclusive, MCF10A rerep 16µM
N/C(=N\N=C\c1ccnc2ccccc12)SC1CC(=O)N(c2ccc(Br)cc2)C1=O (configuration not stated)	MCF10A rerep 7.3µM
CSc1ccc(S(=O)(=O)N2CCC(C(=O)N3CCc4ccccc4C3)CC2)cc1	IL-1B inflam inh -64
O=C(COc1cccc(Cl)c1)N/N=C\c1cc2ccccc2nc1Cl	MCF10A rerep inconclusive
CCN(CC)CCN(CC(=O)Nc1c(C)cc(C)cc1C)C(=O)c1ccccc1	IL-1B inflam inh -68
O=S(=O)(c1ccccc1)c1nc(-c2ccccc2Cl)oc1N1CCCCCC1	none (no result: IL-1B inflam inh, Giardia killer, SW480 rerep, MCF10A rerep)
COc1ccc(Cl)cc1NC(=O)CN1CCc2ccccc2C1	IL-1B inflam inh -81
Cc1cc(SCC(=O)NCc2ccc(Cl)cc2)nc(=O)[nH]1	none (no result: IL-1B inflam inh, Giardia killer, SW480 rerep, MCF10A rerep)
CCOc1ccc(C2c3c(oc4ccc(C)cc4c3=O)C(=O)N2c2nc(C)c(C)s2)cc1OC (configuration not stated)	none (no result: IL-1B inflam inh, Giardia killer, SW480 rerep, MCF10A rerep)
Cc1cc(C(=O)N/N=C/c2ccc([N+](=O)[O-])o2)c(C)o1	Giardia killer -96.8, SW480 rerep inconclusive
CCOc1ccccc1NC(=O)C(=O)Nc1ccc2nc3n(c(=O)c2c1)CCCCC3	none (no result: IL-1B inflam inh, Giardia killer, SW480 rerep, MCF10A rerep)
